Reference: PubChem BioAssay AID624330 (Southern Research Specialized Biocontainment Screening …, 2012)
About 2,100 (0.62%) of roughly 340,000 compounds were called active.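 Rule for the calls: active = first-screen hits whose inhibition reached a set limit at any dose in the follow-up dose series; inconclusive = inhibition above the set first-screen limit but never retested; inactive = the rest.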 The list is a sample of the results. Measured potencies and affinities stand elsewhere.

What follows are compounds tested against Rac GTPase-activating protein 1 (Homo sapiens) (UniProt Q9H0H5) (assay: MgcRacGAP GTPase-activating activity inhibitors, confirmation, biochemical, ADP Hunter fluorescence, primary and confirmatory (AID 624330;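 note: fluorescence reports GDP produced by GAP-driven GTP hydrolysis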)). Conditions: MgcRacGAP-stimulated Rac1 GTP hydrolysis, at 30 µM, active compounds read high, GST-tagged Rac1 F28L mutant substrate.
Sequence of Rac GTPase-activating protein 1 (Homo sapiens) (Q9H0H5 whole entry, looked up): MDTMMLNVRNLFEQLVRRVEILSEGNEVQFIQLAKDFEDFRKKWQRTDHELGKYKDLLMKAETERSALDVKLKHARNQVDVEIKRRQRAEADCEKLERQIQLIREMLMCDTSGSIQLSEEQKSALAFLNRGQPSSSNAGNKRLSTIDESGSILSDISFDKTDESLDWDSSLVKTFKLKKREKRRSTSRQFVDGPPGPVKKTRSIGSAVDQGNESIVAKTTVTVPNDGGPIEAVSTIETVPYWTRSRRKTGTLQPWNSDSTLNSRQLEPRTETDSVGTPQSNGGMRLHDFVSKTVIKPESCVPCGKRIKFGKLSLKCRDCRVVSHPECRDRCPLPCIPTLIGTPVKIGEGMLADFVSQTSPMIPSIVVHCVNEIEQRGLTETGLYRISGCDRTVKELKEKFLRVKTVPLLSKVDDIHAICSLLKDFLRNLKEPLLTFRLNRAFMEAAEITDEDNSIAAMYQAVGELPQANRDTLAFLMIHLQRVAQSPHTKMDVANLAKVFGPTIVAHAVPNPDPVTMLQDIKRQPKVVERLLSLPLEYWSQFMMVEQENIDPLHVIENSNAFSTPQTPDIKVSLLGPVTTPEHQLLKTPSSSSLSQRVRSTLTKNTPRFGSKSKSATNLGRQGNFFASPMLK

inhibition, inactive:
CCOC(=O)CSc1nc2cc(S(=O)(=O)Nc3ccccc3OC)ccc2o1 5.81%
Clc1cccc(CSc2ncnc3c2ncn3C2CCCCO2)c1 (stereo unspecified) 2.71%
NS(=O)(=O)c1ccc(CCNC(=O)CN2CCN(Cc3cccc4ccccc34)CC2)cc1 3.28%
O=C1NC(=S)S/C1=C\c1cccc([N+](=O)[O-])c1 11.9%
O=C(O)/C=C/c1ccc([N+](=O)[O-])o1 12.4%
Cc1cc2[nH]c3ccccc3c2cn1 17%
COC(=O)c1c(NC(=O)C2CCCCC2)sc2c1CCN(C(C)C)C2 8.85%
CC(=O)N1CCN(CC(O)COc2ccc(OCc3ccccc3)cc2)CC1 (stereo unspecified) 3.99%
Cc1cccc(C)c1OCC(O)CN1CCN(C(=O)c2ccccc2)CC1 (stereo unspecified) -23.8%
CCOC(=O)N1CCN(CC(O)COc2c(C)cc(C)cc2C)CC1 (stereo unspecified) 3.3%
COc1cccc(OCC(O)CN2CCOCC2)c1 (stereo unspecified) 6.97%
O=C(c1ccccc1)N1CCN(CC(O)COc2ccc(Br)cc2)CC1 (stereo unspecified) 1.08%
CCN1CCN(CC(O)COc2cccc(OC)c2)CC1 (stereo unspecified) 8.83%
CCN(CC)CCNC(=O)NC(=O)c1ccc(Cl)cc1 -9.05%
O=C(NCc1ccccc1F)C(=O)NCC1OCCCN1S(=O)(=O)c1cccs1 (stereo unspecified) -0.33%
COc1ccc(NC(=O)COc2nsnc2N2CCCCC2)cc1 17.2%
Cc1ccc(N(Cc2ccc(C(=O)NCC3CCCO3)cc2)S(C)(=O)=O)cc1C (stereo unspecified) -2.07%
CC(=O)NC1C(Oc2ccc(C=O)cc2)OC(COC(C)=O)C(OC(C)=O)C1OC(C)=O (stereo unspecified) 0.46%
COc1ccc(O[C@@H]2O[C@H](COC(C)=O)[C@@H](OC(C)=O)[C@H](OC(C)=O)[C@H]2NC(C)=O)cc1 5.33%
O=C(NCc1ccc(F)cc1F)Nc1cnccc1C(F)(F)F 0.3%
CC1(c2nnc(-c3ccccc3)o2)CC(c2c(Cl)cccc2Cl)=NO1 (stereo unspecified) 7.59%
Cc1ccc(/C=N/N2CCN(c3ccccn3)CC2)cc1 6.1%
C(=N\N1CCN(c2ccccc2)CC1)/c1ccccc1 9.75%
Cc1ccc(/C=N/N2CCN(c3ccccc3)CC2)cc1 14.1%
C(=N\N1CCN(c2ccccn2)CC1)/c1ccccn1 13.7%
COc1ccc(CCNC(=O)C2CCN(S(=O)(=O)c3ccc(OC)c(OC)c3)CC2)cc1OC 1.02%
CCCOc1ccc(C2C(C(=O)c3ccc(C)o3)=C(O)C(=O)N2Cc2ccco2)cc1 (stereo unspecified) 9.74%
O=[N+]([O-])c1ccc(NN=C(C2CC2)C2CC2)c([N+](=O)[O-])c1 9.77%
COC(=O)c1sc2nc(-c3ccccc3)nc(N3CCN(C)CC3)c2c1C 6.27%
COc1ccccc1N1C(=O)CC(Sc2ccccc2N)C1=O (stereo unspecified) 2.06%
COc1ccc(C(=O)Nc2c(O)ccc3ccccc23)cc1OC 9.73%
COc1cc2ccc(C(C)=O)c(O)c2cc1OC 8.81%
COc1ccc(Cc2c3cc(OC)c(OC)cc3cc[n+]2C)cc1OC -5.7%
COc1cc2ccc(=O)oc2cc1O 16.3%
O=C(CN(Cc1ccc(Cl)cc1)C(=O)CN1C(=O)COc2ccccc21)NC1CCCC1 8.29%
O=C(Nc1cccc(F)c1)Nc1ccc(Cl)cn1 0.09%
CC(=C/c1ccccc1)/C=N/N1CCN(Cc2ccc(C)cc2)CC1 7.95%
CCOC(=O)[C@H](O)[C@@H](O)c1cccc([C@H](O)[C@@H](O)C(=O)OCC)c1 11.8%
CN(Cc1ccccc1)C(=O)c1cc(-c2ccc(Br)cc2)on1 7.89%
Cc1ccc(CSc2nnc(NC(=O)Cn3cnc4ccccc4c3=O)s2)cc1 -8.67%
CCOC(=O)c1c(-c2ccccc2)csc1NC(=O)CCN1CCOCC1 18.3%
CCOC(=O)c1c(-c2ccc(-c3ccccc3)cc2)csc1NC(=O)CCN1CCOCC1 -2.88%
COC(=O)Cn1c(=NC(=O)C2COc3ccccc3O2)sc2cc(S(N)(=O)=O)ccc21 (stereo unspecified) 3.94%
COC(=O)c1cc(-c2ccc(Cl)cc2)n(-c2ccc(S(N)(=O)=O)cc2)n1 5.18%
O=S(=O)(N/N=C/c1ccc2c(c1)OCCO2)c1ccccc1 9.57%
COC(=O)c1cc(S(=O)(=O)NCc2ccccc2)c[nH]1 11.6%
COc1cc(O)cc2cc3c(c(O)c12)C(=O)CC(C)(O)O3 (stereo unspecified) -0.09%
CCOc1ccc(S(=O)(=O)n2c([N+](=O)[O-])cnc2C)c(C)c1C 6.34%
Cc1[nH]c(=S)c(C#N)c(C)c1CC(=O)c1ccc(Br)cc1 8.21%
O=C(CN1C(=O)c2ccccc2S1(=O)=O)c1ccccc1 8.2%
O=C(CN1C(=O)c2ccccc2S1(=O)=O)c1ccc(F)c(F)c1 -3.06%
COCCN(C(=O)CSc1nnc(C)n1-c1ccccc1)c1c(N)n(Cc2ccccc2)c(=O)[nH]c1=O 9.16%
Cc1cc(OCC(=O)NCc2ccccn2)c2c(C)cc(=O)oc2c1 2.23%
CN(C)C/C=C(/c1ccc(Br)cc1)c1cccnc1 3.6%
CN(C)CCCO/N=C(\c1ccccc1)c1ccncc1 24.4%
CC(C)c1ccc(NC(=O)NCc2ccccn2)cc1 8.07%
C[C@H](CO)N1C[C@H](C)[C@@H](CN(C)C(=O)Nc2ccc(C(F)(F)F)cc2)Oc2ccc(NC(=O)CCC(F)(F)F)cc2C1=O 5.69%
COCC(C)OC(=O)C(C#N)c1nc2ccccc2nc1N1CCN(Cc2ccccc2)CC1 (stereo unspecified) 6.54%
Cc1cc(C)n(CCC(=O)N/N=C/c2ccccc2O)n1 3.84%
COc1ccc(/C=N/NC(=O)CCn2nc(C)cc2C)cc1 -2.7%
O=C(Cn1cc(C(F)(F)F)ccc1=O)N/N=C/c1ccc(F)cc1 -1.82%
O=C(CCn1cnc(-c2ccccc2)c1-c1ccccc1)N/N=C/c1ccc(O)cc1 27.5%
O=C(Cn1cc(C(F)(F)F)ccc1=O)N/N=C/c1ccc(Cl)cc1 11.1%
Cc1cc(C)n(CCC(=O)N/N=C/c2ccc(O)cc2O)n1 -27.4%
COc1ccc(/C=N/NC(=O)CCn2nc(C)cc2C)cc1O 26.5%
O=C(CCn1cnc2ccccc21)N/N=C/c1ccccc1O 0.87%
